APP transl inh – inhibitors of APP translation via 5'UTR reporter, primary screen, APP 5'UTR luciferase, SH-SY5Y cells; SH-SY5Y APP 5'UTR-luciferase reporter, luminescence; inhibition, % at 2 µM; 190,000 tested, 0.82% active; AID 1285, 2008;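 active means inhibition above a set limit, derived from the sample mean plus 3 SD, cut at about 45% in these data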
IEC-6 tox – cytotoxicity in IEC-6 intestinal epithelial cells, primary screen, cytotoxicity control for KLF5 inhibitor project, cell-based, luminescence. inhibition, % at 5 µM. IEC-6 cytotoxicity, luminescence viability. 290,000 tested, 0.78% active; in the data active means inhibition above about 22%;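 further: 0% = plate median of test compound wells and 100% = cytotoxic reference compound wells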
aSyn 5UTR inh – MLPCN primary screen, SNCA 5' untranslated region; inhibition, % (tested at 7.5 µM); 300,000 tested, 0.82% active; AID 1813, 2009; alpha-synuclein 5'UTR reporter, inhibitor activity; in the data active means inhibition above about 60%;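 further: H4 neuroglioblastoma cells stably carrying SNCA 5'UTR luciferase fusion; 0% = DMSO wells and 100% = positive control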
BaF3 tox – parental Ba/F3 cell viability inhibition, counter-screen for JAK2V617F inhibitor project, murine pro-B, CellTiter-Glo luminescence; CellTiter-Glo ATP luminescence; inhibition, % at 5.6 µM; 220,000 tested, 1.1% active;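 active means inhibition above a per-campaign cutoff, the mean inhibition of all tested compounds plus 3 SD, cut at about 27% in these data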;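 further: 0% = DMSO wells and 100% = JAK Inhibitor I control wells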
Ba/F3 V617F tox – reduced viability of JAK2V617F-dependent Ba/F3 cells, primary screen, JAK2V617F inhibitor project, cell-based, Ba/F3 EpoR-JAK2V617F, luminescence. 220,000 tested, 1.1% active. AID 1446, 2008. inhibition, % at 5.6 µM. ATP luminescence;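 active means inhibition above the campaign mean plus 3 SD over all tested compounds, cut at about 24% in these data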;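 further: cytokine-independent growth of Ba/F3 cells driven by EpoR plus mutant JAK2; 0% = DMSO-treated cells and 100% = JAK inhibitor I control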
KLF5 inh – KLF5 expression inhibitors, primary screen, DLD-1 cells, luminescence; DLD-1 KLF5 promoter-luciferase reporter; inhibition, % at 5 µM; 290,000 tested, 0.23% active;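 active means inhibition above a per-plate limit of that plate's mean compound inhibition plus 3 SD, cut at about 60% in these data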;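 further: 0% = DMSO wells and 100% = LY294002 at 200 µM; higher means less KLF5 promoter-driven luciferase light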
The depositor's hits bear a star; · = no result shown. In the library only some 2.2% were active in any assay of this set; here they are far more common.

SMILES | APP transl inh | IEC-6 tox | aSyn 5UTR inh | BaF3 tox | Ba/F3 V617F tox | KLF5 inh
O=C(Cc1cccs1)N/N=C/c1ccccc1 | · | -1.5 | -19.2 | -0.2 | -3.8 | -21.0
COc1cc2c(cc1OC)C(c1ccccc1)=NCC2 | 12.2 | 1.7 | 22.7 | 5.2 | 1.9 | -14.2
O=C(CCN1C(=O)c2ccccc2S1(=O)=O)Nc1cc(Cl)ccc1Cl | · | · | -8.5 | · | · | ·
COc1ccc(CNc2cc(C)nc3ncnn23)c(OC)c1 | -3.5 | -1.7 | 37.7 | 31.4* | 6.5 | -13.4
Cc1ccc(/C=C/c2nc3ccccc3c(=O)[nH]2)cc1 | · | 13.8 | 67.8* | 1.8 | 4.9 | -79.6
Cn1c(=N)n(CC(=O)c2ccc(Br)cc2)c2ccccc21 | · | · | 36.3 | · | · | ·
COc1ccc(NC(=O)Cc2ccccc2)cn1 | -8.6 | 2.2 | -3.0 | 1.6 | -2.6 | -4.2
Cn1nnnc1Sc1ncnc2scc(-c3ccc(F)cc3)c12 | -0.1 | 31.0* | -88.9 | 6.8 | 26.7* | -3.4
COc1ccccc1NC(=O)c1nnn(CC(=O)Nc2ccccc2)c1N | -9.1 | 4.8 | -1.2 | 8.6 | 4.0 | -10.2
CC(C)c1ccc2[nH]c(O)c(N=NC(=O)c3cccc(S(=O)(=O)Nc4ccc(Cl)cc4)c3)c2c1 | 6.1 | 0.7 | 79.4* | 5.0 | 3.5 | -20.9
CCCN(Cc1cc2ccc(C)cc2[nH]c1=O)C(=O)c1cccnc1 | -12.6 | -0.7 | 17.2 | 10.2 | 3.1 | -22.5
CCN1CCN(Cc2ccc(NC(=O)Nc3ccccc3Cl)cc2)CC1 | -140.6 | 3.7 | -87.0 | 8.6 | 1.8 | -95.9
O=C(Cn1c2[n+](c3ccc(C(F)(F)F)cc31)CCCCC2)Nc1ccccc1 | -1.5 | 2.5 | 7.7 | 7.3 | 1.4 | -0.1
O=C(N=Nc1c(O)[nH]c2ccc(Br)cc12)c1cc(-c2cccs2)nc2ccccc12 | 27.7 | 5.9 | 81.4* | 4.0 | 0.1 | -10.8
CCOC(=O)Cc1csc(NC(=O)C(C)c2ccc([N+](=O)[O-])cc2)n1 (stereo not given) | 12.9 | -0.8 | 12.5 | 2.3 | -6.1 | -14.9
CN(C)CCCNC(=O)c1ccc(-c2nc(-c3ccc(Cl)cc3)cs2)cc1 | -30.6 | 6.8 | 117.6* | 46.4* | 100.8* | -123.2
CN(C)CC(C(=O)c1ccccc1)c1ccccc1 (stereo not given) | 93.9* | 4.4 | -170.8 | -0.6 | -1.1 | -5.8
CN(C)c1ccc(NC(=O)CSc2nc3ccccc3c(=O)n2C2CCCCC2)cc1 | 0.9 | 2.4 | 29.4 | 5.6 | 1.3 | -3.6
Cn1ncc(Br)c1NC(=O)Nc1ccc(OC(F)(F)F)cc1 | · | 11.2 | 8.2 | 31.8* | 3.6 | 15.0
O=C(Nc1ccc(Cl)c(Cl)c1)Nc1ccccc1C(=O)O | -214.9 | -10.2 | -7.6 | 45.2* | 18.3 | -136.7
O=c1cc(-c2c(F)c(F)c(F)c(F)c2F)oc2c(F)c(F)c(F)c(F)c12 | 96.8* | -0.2 | -11.9 | 1.0 | -1.5 | -33.1
CC(=O)Nc1ccc(OCC(=O)NC(C)C(C)C)cc1 (stereo not given) | -21.7 | 4.4 | -4.5 | 2.4 | 0.1 | -19.3
COc1ccc(-n2cc(-c3ccccc3)[n+]3c2CCCCC3)cc1 | 4.7 | 15.7 | -13.0 | 58.7* | 72.3* | -9.6
CCC(C)Sc1cc(C(F)(F)F)c(C(=O)Nc2ccc(Cl)cc2)cn1 (stereo not given) | · | -2.5 | 10.3 | -1.2 | -0.9 | -16.5
O=C(COC(=O)c1ccc(Cl)c(Cl)c1)NC1CCCC1 | · | -1.8 | -8.1 | · | · | -9.7
SMILES | APP transl inh | IEC-6 tox | aSyn 5UTR inh | BaF3 tox | Ba/F3 V617F tox | KLF5 inh
O=C(NC1CC1)c1ccc(-c2nc3ccccc3s2)s1 | -82.6 | 11.1 | 96.3* | 3.1 | 1.1 | 34.9
O=C(NC1CC1)[C@@H]1CSC2c3ccccc3C(=O)N21 (stereo not given in full) | · | 5.2 | -9.6 | · | · | 6.1
CCOC(=O)Nc1ccc2c(c1)N(C(=O)CCN(CC)CC)c1ccccc1CC2 | · | 5.1 | 6.3 | · | · | -20.6
COc1cc(/C=N/NC(N)=S)cc(Br)c1OCc1ccccc1F | -19.6 | 9.0 | -74.0 | 53.1* | 65.1* | -19.9
CCCCC(CCC(=O)Nc1ccn(-c2ccccc2)n1)C(=O)O (stereo not given) | · | 8.4 | -2.3 | 63.1* | -2.9 | 9.6
CCN(CC)S(=O)(=O)c1ccc(Oc2ccc(S(=O)(=O)N(CC)CC)cc2)cc1 | -0.2 | -1.1 | 13.6 | 40.3* | 33.2* | -18.1
Oc1ccccc1/C=N/Nc1ccnc(SCc2ccccc2)n1 | 56.2* | 7.6 | · | 8.2 | 1.6 | -18.4
COc1cc(/C=C/c2ccc(O)cc2)cc(OC)c1 | · | 7.7 | -156.1 | -5.3 | 11.1 | -81.3
COc1ccc2nc(C)cc(SCC(=O)N/N=C/c3ccccc3)c2c1 | 1.5 | -7.7 | -0.4 | 1.6 | 1.4 | 9.3
Cc1ccc(NC(=O)CNCc2cccs2)c(Br)c1 | · | -1.3 | -119.2 | · | · | -80.1
CCOC(=O)c1cnc(-n2nc(C)cc2C)nc1NNc1ncc(-c2ccccc2)cn1 | · | -0.9 | 82.5* | 1.5 | -2.7 | -9.7
CC(C)Cc1cc(-c2ccco2)c(C#N)c(N)n1 | -11.7 | -2.3 | 69.8* | 1.4 | -2.2 | -14.6
CS(=O)(=O)N(CC(=O)N1CCc2ccccc2C1)c1ccc2c(c1)OCO2 | -15.3 | 6.4 | -9.9 | 92.8* | 0.8 | 3.0
CCCc1cc(C(=O)Nc2c(C)n(C)n(-c3ccccc3)c2=O)no1 | 6.4 | 3.9 | -21.4 | 11.5 | 1.4 | -22.4
Cc1nc2ccc3nc(NC(=O)C4COc5ccccc5O4)sc3c2s1 (stereo not given) | 10.3 | 3.4 | 3.1 | 3.6 | 0.9 | -1.1
COc1ccc(-c2cnnc(N/N=C/c3ccc(-c4ccc([N+](=O)[O-])cc4)o3)n2)cc1 | 90.3* | 0.1 | · | 4.6 | -0.6 | -28.5
C=CCOc1ccc(C2C(C(=O)c3ccc(C)o3)=C(O)C(=O)N2Cc2cccnc2)cc1 (stereo not given) | · | -1.7 | -13.2 | · | · | 0.4
CC(=O)Oc1ccccc1/C=C/c1nc2ccccc2c(=O)o1 | · | -2.1 | 65.6* | · | · | 52.1
C/C(=N\NC(=O)c1nonc1N)c1cccs1 | 2.1 | -1.2 | -23.1 | 9.0 | 3.0 | -7.3
CCOc1cc(/C=N/NC(N)=S)cc(Br)c1OCc1ccccc1C | -18.6 | 2.7 | -73.7 | 27.5* | 10.8 | 11.1

High-throughput results (PubChem)
